An excerpt weighted towards active compounds, which were near 10% of everything screened.
BAZ2B block: inhibitors of human BAZ2B bromodomain | AlphaScreen BAZ2B-H3K14Ac peptide displacement | Potency, µM (doses to about 114 µM), for the others: at the highest dose activity change, negative = inhibition, usual class: inhibitors | 4.4% of 360,000 active | AID 504333; also: % is scaled to controls: 0 for no effect and ±100 for the full control effect; nearly all actives have a fitted effect of over 60% in size
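Inhibition is scored as reduced AlphaScreen emission. The BAZ2B/b-H3(5-23)K14Ac complex (50 nM each) in PBS pH 7.4, 0.01% Tween-20 meets compound (up to 110 uM) for 30 min at RT before bead addition.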
G9a block: inhibitors of human histone lysine methyltransferase G9a | G9a H3K9 monomethylation, AlphaScreen, 2 h | Potency, µM (top dose mostly 102 µM), inactives show top-dose activity, negative = inhibition, actives largely listed as inhibitors | 8.8% of 350,000 active | AID 504332; also: % is scaled to controls: 0 for no effect and ±100 for the full control effect; nearly all actives have a fitted effect of over 75% in size
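Using a bead-based AlphaScreen, monomethylated H3K9 product from 2 h room-temperature reactions (G9a 20 nM, peptide 500 nM, SAM 20 uM) was detected with 0.5 ug/mL rabbit anti-H3K9me1 antibody.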
L3MBTL1 block: inhibitors of human L3MBTL1. Q9Y468. AlphaScreen L3MBTL1–H3K9me1 peptide binding. Potency, µM (titrated, usually from 57.1 µM), without a hit: top-dose activity, negative = inhibition, hits mostly inhibitors. 0.66% of 230,000 active; also: % is scaled to controls: 0 for no effect and ±100 for the full control effect; nearly all actives have a fitted effect of over 60% in size
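L3MBTL1 (50 nM) pre-complexed 30 min with biotinylated H3(1-15)K9me1 peptide (75 nM), then compounds added for 30 min at room temperature; AlphaScreen streptavidin donor/nickel chelate acceptor beads (10 ug/mL final) read after 30 min dark incubation.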
HP1b chromo inh: blocks HP1-beta chromodomain binding to methylated histone tails. AID 540317. AlphaScreen HP1-beta / biotin-H3K9me3 peptide binding. P83916. Potency, µM (doses to about 114 µM), for inactives: top-dose activity change, negative = inhibition, usual class: inhibitors. 0.56% of 390,000 active; also: nearly all actives have a fitted effect of over 70% in size
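AlphaScreen: HP1-beta (50 nM) preformed 30 min with biotin-H3(1-18)K9me3 peptide (50 nM) in PBS pH 7.4, 0.01% Tween-20. Compound added for 30 min at RT, then streptavidin donor/nickel chelate acceptor beads (10 ug/mL) for 30 min.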
JMJD2A Tudor inh: inhibitors of human JMJD2A Tudor domain | AID 504339 | AlphaScreen JMJD2A-Tudor / H3K4me3 peptide binding | 4.4% of 390,000 active | O75164 | Potency, µM (titrated, usually from 114 µM), inactives show at the top dose activity change, negative = inhibition, hits mostly inhibitors; also: % is scaled to controls: 0 for no effect and ±100 for the full control effect; nearly all actives have a fitted effect of over 50% in size
GLS inhibitor: blocks human kidney-isoform glutaminase activity; 0.21% of 410,000 active; AID 624170; GLS enzymatic activity, qHTS titration; O94925; Potency, µM (highest dose often 45.5 µM), for inactives: top-dose activity change, negative = inhibition, actives largely listed as inhibitors; also: % is scaled to controls: 0 for no effect and ±100 for the full control effect
Target sequence (O94925 whole entry, looked up, canonical isoform): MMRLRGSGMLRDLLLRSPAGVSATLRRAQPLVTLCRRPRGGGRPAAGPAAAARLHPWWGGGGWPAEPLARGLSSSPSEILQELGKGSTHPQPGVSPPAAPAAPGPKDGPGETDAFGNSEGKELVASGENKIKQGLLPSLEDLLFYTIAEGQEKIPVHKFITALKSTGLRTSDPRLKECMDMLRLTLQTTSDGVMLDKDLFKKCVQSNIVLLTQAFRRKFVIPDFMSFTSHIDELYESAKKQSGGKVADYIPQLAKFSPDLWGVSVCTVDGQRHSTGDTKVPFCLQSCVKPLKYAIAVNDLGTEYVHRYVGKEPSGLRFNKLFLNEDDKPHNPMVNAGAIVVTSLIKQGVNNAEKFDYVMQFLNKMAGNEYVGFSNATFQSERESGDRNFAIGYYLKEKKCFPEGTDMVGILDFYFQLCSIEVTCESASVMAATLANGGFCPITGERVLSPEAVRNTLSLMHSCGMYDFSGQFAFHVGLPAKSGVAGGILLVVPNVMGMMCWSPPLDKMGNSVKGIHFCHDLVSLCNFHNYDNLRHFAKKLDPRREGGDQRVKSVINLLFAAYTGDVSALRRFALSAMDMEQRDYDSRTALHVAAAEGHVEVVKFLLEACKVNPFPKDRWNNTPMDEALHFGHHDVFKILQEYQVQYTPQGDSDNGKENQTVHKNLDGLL
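Compounds were pin-transferred onto hKGA, after which L-glutamine (1 mM solution) and a detection mix of glutamate oxidase, HRP and Amplex Red were added. Initial and 30 min RT fluorescence reads were collected.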
* hit, by the source's call; ? = inconclusive; · = no result shown; [ ] = remark or other dose. Calls follow the shape of the dose curve; as a rule, active = well fitted curve in the direction sought with a large enough effect; inconclusive = small, poorly fitted or top-dose-only effect, or another doubt; inactive = no such curve, though single readings can be large; an effect the other way counts as inactive or inconclusive. Potency is read from the fitted curve at half-maximal effect.

SMILES	BAZ2B block	G9a block	L3MBTL1 block	HP1b chromo inh	JMJD2A Tudor inh	GLS inhibitor
CCn1c2ccc(C)cc2c2nnc(SCCN3CCCCC3)nc21	2.2%	7.0%	·	-0.8%	-20.9%	-12.0%
COc1ccc(Cl)cc1NC(=O)CN1C(=O)COc2ccc(S(=O)(=O)NC3CCCC3)cc21	4.3%	-1.0%[59 µM]	·	16.4%	-9.9%	-8.0%
CCn1c(SCC(=O)O)nnc1-c1ccc2[nH]c(C)c(C)c2c1	-16.5%	14.1µM*	-8.6%	-2.1%	-35.7%	0.1%
Cc1nnc(C)n1/N=C/c1ccccc1	7.8%[57.1 µM]	22.6%	-3.4%	5.0%	-15.7%	1.6%
COc1ccc(C2NC(=O)C(C#N)=C(S)N2c2ccc(C)cc2)cc1OC (stereo unspecified)	-30.6%	44.7µM*	-0.3%	11.3%	-20.9%	20.6%
COc1cccc(-c2ccc(C#N)c(=O)[nH]2)c1	0.3%	9.0%	36.4%	36.8%	3.0%	0.0%
Clc1nssc1=Nc1ccccc1	28.2µM*	2µM*	·	35.5µM*	79.4µM*	?
O=S(=O)(c1ccc(Br)cc1)N1CCCN(Cc2ccccc2F)CC1	0.1%	-7.6%	2.5%	37.1%	11.9%	7.3%
Cc1ccc(CNC(=O)C2CCCN(S(=O)(=O)c3ccc4c(c3)oc(=O)n4C)C2)cc1 (stereo unspecified)	-3.1%	16.5%[59 µM]	·	60.7%	-5.6%	-5.0%
CCOc1ccc(N2C(=O)CC(N3CCC(O)(c4ccc(Br)cc4)CC3)C2=O)cc1 (stereo unspecified)	-3.2%	44.7µM*	·	38.2%	-3.9%	0.8%
C/C(=N\NC(=O)c1ccncc1)c1cccnc1	?	?	·	20.8%	-2.3%	16.6%
CCN1/C(=C/c2ccc3cc(C)ccc3[n+]2CC)Sc2cc(C)c(C)cc21	44.7µM*	14.1µM*	?	?	?	-0.7%
O=C(NC1(C(F)(F)F)C(=O)Nc2c1c(=O)[nH]c(=O)n2-c1ccccc1)c1ccccc1 (stereo unspecified)	-1.3%	-35.3%[59 µM]	·	26.9%	-5.2%	-16.0%
CCCCCCNC(=O)c1c(O)c2cccc3c2n(c1=O)CCC3	29.6%	3.1%[2.33 µM]	·	220.4%	123.2%	5.4%
COc1ccc(C(C)C)cc1S(=O)(=O)NCCc1c(C)[nH]c2ccc(C)cc12	?	?	·	9.6%	50.1µM*	0.3%
CC(C)(C)CN1CCNC(=O)C1CC(=O)N1CCOc2ccccc2C1 (stereo unspecified)	-0.7%	50.1µM*	5.2%	32.2%	-5.6%	-14.0%
O=C(Nc1ccc2nc(-c3ccccc3)[nH]c2c1)c1cccs1	-5.8%	?	·	11.6%	-20.3%	1.2%
Cc1cccc(NC(=O)Cn2nnc(C(=O)Nc3ccccc3Br)c2N)c1C	13.3%[57.1 µM]	-4.6%[59 µM]	·	35.0%	-15.5%	0.7%
CCOC(=O)CC(=O)CSc1ccc2nnc(-c3ccc(F)cc3)n2n1	6.3%	-6.4%	-5.7%	28.2%	-2.6%	-3.3%
Cc1ccc2oc3c(c(=O)c2c1)C(c1ccccc1F)N(CCCN(C)C)C3=O (stereo unspecified)	-3.0%	-17.1%[59 µM]	·	23.6%	-7.9%	-11.6%
CCCCN(C)CC(O)Cn1cc(/C=C/C(=O)c2ccc(Br)cc2)c2ccccc21 (stereo unspecified)	?	-2.2%[59 µM]	·	-15.2%	70.8µM*	4.2%
N#Cc1nc(-c2ccco2)oc1N1CCCC1	2.8%	25.3%[2.33 µM]	·	0.8%	-19.2%	2.1%
Cc1ccc(OCC(O)CN2CCN(c3ccccc3)CC2)cc1 (stereo unspecified)	-6.8%	19.1%	-11.4%	9.8%	-18.9%	55.1%
COc1ccc(N2CCN(C(c3ccccc3OC)c3nnnn3Cc3ccco3)CC2)cc1 (stereo unspecified)	39.8µM*	?	·	-46.7%	50.1µM*	25.0%
O=C(Nc1cccc(F)c1)c1ccc(-c2ccccc2)s1	-4.2%	0.6%[59 µM]	·	37.9%	10.7%	1.2%
SMILES	BAZ2B block	G9a block	L3MBTL1 block	HP1b chromo inh	JMJD2A Tudor inh	GLS inhibitor
CCOC(=O)Cc1cc(=O)n2[nH]c(C)cc2n1	?	-23.9%[59 µM]	25.1%[11.4 µM]	11.2%	15.8µM*	13.8%
Cc1sc2nc(CSc3ncn[nH]3)[nH]c(=O)c2c1C	·	9.4%	-0.7%	14.0%	-5.2%	7.6%
COc1ccc(N2CCN(C(=O)c3oc4ccccc4c3C)CC2)cc1	·	35.5µM*	-8.0%	?	39.8µM*	?
Cc1c(C2=CCN(S(=O)(=O)c3ccc(Br)cc3)CC2)c2ccccc2n1C	?	39.8µM*	-6.3%	-7.4%	-30.1%	3.9%
CCN(C(=S)NC(=O)C1CC1)c1ccccc1	-21.5%	35.5µM*	·	12.1%	-13.5%	4.7%
CCc1cccc(Nc2c([N+](=O)[O-])cc(C(=O)N3CC(=O)Nc4ccccc43)cc2[N+](=O)[O-])c1	10µM*	25.1µM*	?	?	?	16.1%
CCOC(=O)C1=C(C)Nc2ccc(C)cc2S1	50.1µM*	?	-8.4%	?	-25.4%	21.3%
CCCS(=O)(=O)c1nc(S(=O)(=O)c2ccc(C)cc2)c(NCc2ccc3c(c2)OCO3)s1	27.2%	39.8µM*	21.5%	14.3%	-5.0%	-2.2%
CC(C)c1ccc(CN(C)CC(O)c2ccccc2)cc1 (stereo unspecified)	89.1µM*	?	·	15.3%	-17.0%	-1.1%
COc1ccc(-n2c(=O)c3c4c(sc3n(Cc3ccc(F)cc3)c2=O)CCCC4)c(OC)c1	-25.9%	?	·	22.3%	-20.1%	0.4%
CC1CCN(c2oc(-c3ccc(COc4ccccc4)o3)nc2C#N)CC1	?	5.01µM*	·	-15.3%	?	0.3%
Cc1[nH]c(=O)[nH]c(=O)c1NC(=O)c1sc2nc3c(C)cccc3cc2c1N	-9.8%	10µM*	-2.1%	21.9%	-21.4%	22.0%
CC[C@@H]1C(c2cccc(C)c2)=NN(c2ccc(Br)cc2)[C@H]1C(=O)N1CCOC1=O	·	113.2%[59 µM]	·	·	·	·
COc1cc(/C=N/NC(=O)c2ccccn2)cc2c1OCO2	50.1µM*	3.7%[59 µM]	4.4%	40.9%	?	0.7%
COc1ccc(C=CC(=O)c2cc(O)ccc2O)cc1	·	·	·	?	39.8µM*	75.6%
O=C(CCSc1nnc2scc(-c3ccccc3)n12)NCc1ccc2c(c1)OCO2	0.0%	5.5%[59 µM]	-6.9%	14.1%	-18.3%	5.3%
Cc1ccc(CCNC(=O)c2cc3c(=O)oc4ccccc4c3s2)cc1	1.0%	1.0%[59 µM]	·	10.7%	-12.3%	2.6%
CC(C)CC(=O)OCc1cc(=O)n2nc(C3CCCCC3)sc2n1	-0.9%	14.3%[59 µM]	·	30.0%	-10.7%	0.4%
CC(C)CCOc1ccc(C(=O)CCNC(C)C(=O)O)cc1 (stereo unspecified)	-1.9%	5.62µM*	9.2%	·	·	·
COc1cc2c(cc1OC)C(C)N(CC(=O)Nc1ccc(S(=O)(=O)N3CCCC3)cc1)CC2 (stereo unspecified)	-33.0%	39.8µM*	·	4.6%	-16.5%	1.8%
